The results in this text go back to ChEMBL document CHEMBL4513216, “Probing the Open Global Health Chemical Diversity Library for Multistage-Active Starting Points for Next-Generation Antimalarials” (ACS Infect Dis, 2020).

The campaign covered roughly 69,000 compounds. About 8,600 (12%) showed an effect of 50% or more. This excerpt belongs to a sample that is enriched for strong results.

The assay has as its system Plasmodium berghei. Kind of assay: Screen against P. berghei liver stage (PbLuc), transformed with Luciferase, at 10uM. It is filed as functional, HepG2. The following applies: tested at 10 uM.
Consider `Cn1cccc1C(=O)N1CCN(Cc2ccncc2)c2ncccc2C1`, for which the INHIBITION stood at -33%.
With `CC(=O)c1cccc(CN2CC(Oc3ccccc3C)C2)c1`, the INHIBITION was 52%.
The result for `c1ccc2sc(N3CCN(c4ncnc5c4CCC5)CC3)nc2c1` reads 79.9%; that for `Nc1cc(-c2cc[nH]n2)nc(N2CCCC2)n1`, 20.5%.
The result for `CC(C)n1[nH]c(=O)c2c1NC(=O)CC2c1cccc2cccnc12` (stereo not given) reads -62.3%; that for `CC(C)NC(=O)[C@@H]1CCO[C@@H]2CCN(c3ncccn3)C[C@@H]21`, 2.41%; that for `CN1CCCC1CNC(=O)CCOc1ccc(Cl)cc1` (stereo not given), -11.98%.
For the compound `CC(NC(=O)N1CCC(c2ccccc2)CC1)c1nncn1C` (stereo not given), the INHIBITION was 13.3%.
Next, `OC1CCN(Cc2c(-c3ccco3)[nH]c3ncccc23)CC1`: 32.3%.
Turning to `CSc1cccc(CN(C)C(=O)c2cccc(C3CCCNC3)c2)c1` (stereo not given), the INHIBITION turned out to be 60.4%.
For `CC(=O)N1CCCC(c2ccc(C(N)=O)cn2)C1` (stereo not given), the INHIBITION is 40%.
The result for `COc1ccc(C2CCCN2C(=O)NCCCn2ccnc2)cc1` (stereo not given) reads 54.45%.
The result for `Cc1noc(C[C@@H]2COC[C@H]3CN(S(C)(=O)=O)C[C@@H]23)n1` reads 26.5%; that for `Cc1ccc(NC2(C(=O)N3CCn4cncc4C3)CCCCC2)cc1C`, 42.1%.
The result for `Cc1ccc2nc(C(=O)N(C)[C@@H]3CC[C@@H](N4CCCC4)[C@@H]3O)cn2c1` reads 1.068%.
For the compound `Cc1ccc(OCC(=O)NS(=O)(=O)c2c(C)noc2C)cc1C`, the INHIBITION is given as 6.14%.
For the compound `O=C(Nc1ccc2c(c1)OCO2)c1ccc(N2CCCC2)nn1`, the INHIBITION amounted to 43.8%.
The result for `CC(=O)N1CCN([C@@H]2CN(C(=O)c3ccccc3)C[C@H]2O)CC1` reads 11.8%; that for `COc1ccc(CN(Cc2c[nH]cn2)CC2CCCO2)c(OC)c1` (stereo not given), 25.6%; that for `Cc1ncoc1C(=O)N1CCOC(CC2CCCCC2)C1` (stereo not given), 24.7%.
On to `Cc1cccc(C(C(=O)NCc2nc(-c3cccnc3)no2)N(C)C)c1` (stereo not given), for which the INHIBITION is 15.3%.
The result for `Cn1cccc1C(=O)NCc1cn2c(n1)CN(CC1CCOC1)CC2` (stereo not given) reads 58.4%; that for `O=C1[C@@H]2CCN(CC3CCOCC3)C[C@@H]2OCCN1c1ccccc1`, -37.8%.
Next, `N#Cc1ccc(OC2CCN(C(=O)c3ccc4c(c3)OCO4)CC2)nc1`: 40.9%; `COC1(CNC(=O)c2ccoc2)CCSC1` (stereo not given): 14.2%; `O=S(=O)(N1CCCCCC1)N1CCN(Cc2ccc(F)cc2Br)CC1`: 71.2%.
Take `CC(C)c1nccn1C1CCCN(C(=O)c2nccnc2N)C1` (stereo not given): the INHIBITION stood at 41.5%.
Consider `CNS(=O)(=O)CC(=O)N(Cc1c(F)cccc1Cl)C1CC1`, for which the INHIBITION stood at 17.1%.
Next, `Cc1cc(C)n(CC2CCCN2CC(=O)N(C)Cc2ccc(C)o2)n1` (stereo not given): 45.7%; `Cc1noc(C)c1CN1CC[C@H]2OCC[C@@]2(C(=O)NC2CCCC2)C1`: 17.1%.
Turning to `c1ccc(C2CN(C3CC3)CC3(CCN(Cc4cscn4)CC3)C2)cc1` (stereo not given), the INHIBITION was determined as 70.1%.
Next, `CCS(=O)(=O)N1C[C@@H](Oc2ccccn2)[C@H]2OCCC[C@H]21`: -14.4%; `Cc1cnn(C2CN(CC(O)COc3ccc(C#N)cc3)C2)c1` (stereo not given): 72.7%.
The result for `COc1ccnc(N2CCN(C(=O)c3cc(C4CC4)[nH]n3)CC2)n1` reads 25.1%; that for `CN(Cc1n[nH]c2c1CCCC2)c1nc2c(c(=O)[nH]1)CCNCC2`, 10.4%.
Next, `OCC(O)CSCc1ccc(F)cc1Cl` (stereo not given): -15.6%.
As to `CCO[C@@H]1CCN(C(=O)c2ccc[nH]2)[C@@H]1Cc1cccnc1`, the INHIBITION is 36.9%.
Next, `CC(C)(C)c1ncc(C(=O)NCc2cccc(C(=O)N3CCCC3)c2)s1`: -12.9%.
Next, `O=C(c1cc[nH]n1)N(Cc1ccccc1)CC1CCC1`: 72.3%; `CNc1nc2c(s1)C(c1cc(Cl)ccc1F)CC(=O)N2` (stereo not given): 35.8%.
Take `O=C(Nc1cc(C(F)(F)F)c[nH]c1=O)N1CCOCC1`: the INHIBITION is reported as -31.8%.
Regarding `Cc1nc(CN2C[C@@H]3CN(c4ncc(F)cn4)C[C@@H]3C2=O)cs1`, the INHIBITION is reported as 5.63%.
Next, `COc1ccsc1C(=O)NCCNc1ccccc1`: -33%.
For the compound `COCCC(Cc1cccc(Br)c1)C(=O)O` (stereo not given), the INHIBITION amounted to 9%.
Next, `Cc1ccc2c(c1)N(C(=O)C1CCCOC1)CCC2` (stereo not given): -27%; `Cc1cnc(C(=O)N(CCN(C)C)Cc2ccc(Cl)cc2)cn1`: 12.2%; `CCN1CCCC(c2nc(O)c3cc(C)ccc3n2)C1` (stereo not given): 16.8%.
In the case of `Cc1nn(C)c2ncc(S(=O)(=O)N3CCCC(C(N)=O)C3)cc12` (stereo not given), the INHIBITION was 36.5%.
Next, `COCC(=O)N1CCCCC1c1nc(C)c2c(n1)N(C1CC1)C(=O)CC2` (stereo not given): 36.9%; `CC(C)c1ncc2c(n1)CN(Cc1nc3c(F)cccc3[nH]1)CC2`: 36.6%; `CC(C)C(=O)NC1CCCc2nc(N3CCOCC3)ncc21` (stereo not given): 18.3%.
For `CC(C)OCc1nn(C)c2c1CCN(CC1CC1)C2`, the INHIBITION is given as 32.5%.
Regarding `O=C(Nc1ccc2c(ccn2CCN2CCOCC2)c1)c1ccncc1`, the INHIBITION was found to be -35.8%.
On to `N#Cc1cccc(NC(=O)N[C@H](CO)Cc2ccc(O)cc2)c1`, for which the INHIBITION is listed as 60.9%.
Next, `Cc1nc[nH]c1C(=O)N1CCCC2(CN(C)C(=O)O2)C1` (stereo not given): 3.69%; `O=C1Nc2ccccc2C12CCCN(Cc1ccc3c(c1)OCCO3)C2` (stereo not given): 43.3%; `COCc1nc2cc(NCc3scnc3C)ccc2o1`: 70.5%.
Consider `CCN1CCn2c(C)cnc2C12CCN(C(=O)CC(C)C)CC2`, for which the INHIBITION was -0.182%.
The result for `CCOCCN1CCN([C@@H]2c3ccccc3C3(CCNCC3)[C@H]2O)CC1` reads 29.4%; that for `Cc1cc(NC(=O)CN2CCN(c3nc(C)cs3)C(C)C2)on1` (stereo not given), -1.12%; that for `CC(=O)N1CCCN(C(=O)NCc2ccc(Cl)s2)CC1`, 25.6%.
The result for `Cc1ccc(N2CCO[C@H]3CN(C(=O)c4cccc(C)n4)C[C@H]32)nn1` reads 53%; that for `O=C1COC2(CCN(Cc3ccoc3)CC2)CN1CCn1cccn1`, 0.804%; that for `Cc1cc(NC(=O)CN2CCc3cncnc3C2)on1`, 43.3%.
Take `Cc1nnc(N2C[C@@H](Oc3ccccn3)[C@H]3OCCC[C@H]32)s1`: the INHIBITION came out at -23.8%.
The result for `Cc1nc(C2CCCN2C(=O)CCc2ccc(F)cc2)ncc1C(N)=O` (stereo not given) reads 43.6%; that for `Cc1nc(C2CCN(C(=O)COC(C)C)CC2)cc(N2CCOCC2)n1`, 3.96%; that for `O=C(CCc1ccccc1)N1CCCCC1C1OCCO1` (stereo not given), 72.1%.
The result for `COc1cc(CNc2cnn(C(C)(C)C)c(=O)c2Cl)ccn1` reads 70.6%; that for `CN1CCN(CC2CC2)C(=O)c2cnc(N3CCCCC3)nc21`, 7.64%.
With `O=C(O)c1nnn(-c2cc(F)cc(F)c2)c1-c1ccncc1`, the INHIBITION is 16.8%.
The result for `COc1ccc(S(=O)(=O)N[C@H]2CN(C(C)=O)C[C@@H]2C2CC2)cc1C` reads 9.63%.
The result for `O=C(c1ccc(F)cc1)N1CCN2C[C@H](OCc3cccnc3)C[C@H]2C1` reads 82.3%; that for `CO[C@@H]1CC[C@H]2[C@H]1OCCN2Cc1ccc(F)cc1`, 25.3%.
The result for `CC(=O)N(C)Cc1cccc(NC(=O)N(C)Cc2nccs2)c1` reads -49.3%.
